High-throughput results (PubChem)
Hits are enriched below; roughly 2.1% of the tested compounds scored in any of these assays.
Env fusion inh – inhibitors of HIV-1 Env-driven cell-cell fusion, primary screen, HeLa-JRFL effector, CEM21 target cells, luciferase. 1.1% of 360,000 active. inhibition, % at 12.3 µM;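 active = mean replicate inhibition score of at least 50 and every replicate individually at or above 50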;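 also: 0% = plate neutral controls and 100% = maraviroc near 300 nM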
MLL AF4-AF9 inh – inhibitors of AF4 peptide binding to AF9, primary screen, biochemical, AlphaScreen, biotin-AF4 peptide, FLAG-AF9, single point | Protein AF-9 (Homo sapiens), P42568 | inhibition, % at 10 µM | 0.47% of 350,000 active | AID 651704, 2012;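 active = every replicate reaching a set inhibition limit, whatever the replicate mean, cut at about 25% in these data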;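 also: 0% = plate neutral control median and 100% = total signal loss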
GSIS activator – GLuc luminescence reporter in INS-1E cells, primary screen for activators of glucose-dependent secretion of insulin | INS-1E GLuc reporter insulin secretion, 2-3 h | 0.61% of 370,000 active | activation, % at 16.6 µM;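 active = lowest replicate activation of at least 40%, so every replicate reaches that level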;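 also: 0% = median of neutral control wells and 100% = median of IBMX positive control wells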
NSD2 HMT inh – NSD2 histone methyltransferase inhibitors, primary screen, biochemical, AlphaScreen, single concentration, set 2 | NSD2 peptide methylation, 120 min | AID 743445, 2014 | 0.54% of 310,000 active | inhibition, % at 12.5 µM; in the data active = inhibition above about 50%
PGC1a acetyl inh – inhibitors of PGC1a acetylation signal, primary screen, cell-based, U2OS, AlphaScreen, inhibitor mode; AlphaScreen anti-acetyl-lysine; with virally co-expressed GCN5 acetyltransferase; inhibition, % at 15.6 µM; 0.17% of 350,000 active; AID 651687, 2012;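 active = every replicate shows inhibition of at least 40%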;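 also: 0% = neutral control wells and 100% = positive control wells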
AlphaScreen art – AlphaScreen signal interference with preloaded methylated product, dose response, artefact control for NSD2 inhibitor project, biochemical, cherry-picked samples. shares compounds with NSD2 HMT inh. AlphaScreen artifact counterscreen, preloaded methylated H4 peptide. AC35, µM (series often up to 10 µM), for the others: at the highest dose activity change, negative = signal loss. 9.4% of 1,500 active. AID 1053174, 2014; call rule not given here
* = called active by the depositor; ? = inconclusive; / = no result given; [ ] = dose if it differs, or a comment.

SMILES | Env fusion inh | MLL AF4-AF9 inh | GSIS activator | NSD2 HMT inh | PGC1a acetyl inh | AlphaScreen art
COc1ccccc1S(=O)(=O)N1C[C@@H]2N[C@H](C1)C2c1ccc(-c2ccccc2C)cc1 (some centres undefined) | / | / | 3 | / | -17 | /
COc1ccc2c3c([nH]c2c1)[C@@H](CO)N(C(=O)CN(C)C)CC31CN(Cc2ccccc2Cl)C1 | / | / | 21 | / | / | /
Cc1cccc2c(=O)c(C(=O)NCc3ccc(F)cc3)c[nH]c12 | -2 | -35 | 14 | 57* | -7 | -6%
COc1ccc(S(=O)(=O)/N=C2/C=CC(=O)C(C)=C2C)cc1 | / | / | / | -2 | 2 | /
CCOC(=O)N1CCN(C(=O)c2ccccc2NS(=O)(=O)c2ccc(C)cc2)CC1 | -19 | 0 | 7 | / | 0 | /
O=C(COc1ncnc2c(Cl)cc(Cl)cc12)N1CCCCC1 | -12 | / | -8 | 53* | 8 | -7%
O=C(CSc1n[nH]c(-c2ccncc2)n1)Nc1ccc(Cl)c(Cl)c1 | 5 | -1 | 0 | 63* | / | 0%
O=c1c2ccccc2nc(COc2ccccc2)n1/N=C/c1ccc(O)c(O)c1 | -14 | 13 | -19 | 65* | 10 | -13%
CCN(CC)CCCNc1nc2ccccc2c2[nH]c3ccc(OC)cc3c12 | -191 | ? | -14 | 56* | / | -7%
CCOc1cc(S(=O)(=O)n2ccnc2)ccc1Br | -7 | -5 | 18 | 0 | 13 | /
CCCCN(C)C(=O)C1CCN(Cc2cccc(OCc3ccccc3)c2)CC1 | 11 | 4 | -26 | 73* | -13 | -7%
CCn1c(-c2cc3c(C(F)(F)F)nn(C)c3s2)n[nH]c1=S | -227 | / | / | 52* | 6 | -6%
Cc1nn(-c2ccc(Cl)cc2)c(Cl)c1/C=C(\C#N)C(N)=O | / | -4 | 13 | 0 | 5 | /
Cc1c(Br)c(=O)oc2c(Br)c(O)c(O)cc12 | -10 | 3 | -13 | 111* | / | -15%
Cc1ccc(/C=C2\SC(=S)N(CCCC(=O)Nc3cc(C)on3)C2=O)cc1 | 41 | -1 | 10 | 14 | -3 | /
O=C1Cc2ccccc2C(=O)N1c1ccccc1 | 5 | -3 | -2 | 86* | / | -7%
COc1ccc(S(=O)(=O)NCc2ccc3c(c2)OCO3)cc1OC | 11 | 1 | 26 | 55* | / | 2%
CCOCCCNC(=O)Cn1cc2c(n1)-c1c(oc(C(=O)N3CCCC3)c1C)CC2 | -9 | 2 | 4 | 97* | 3 | -8%
CC(C)[C@H]1COCn2nncc2CC[C@@H](Cc2ccccc2)C(=O)N1 | -28[16.7 µM] | 10 | -2 | / | / | /
CCc1cccc2c(C(=S)N3CCCC3)c[nH]c12 | 5 | 0 | -2 | 3 | -5 | /
COc1ccccc1NC(=O)Nc1nc(CC(=O)Nc2ccc(F)c(F)c2)cs1 | 13 | -21 | -42 | -1 | / | /
O=C1C(=O)c2cccnc2-c2ncccc21 | 60* | -24 | 29 | 145* | / | -3%
CC(C)N=C(N)N=C(N)Nc1ccc(Cl)cc1 | / | -5 | / | / | -37 | /
CCN(CC)CCOc1ccc(C=NNc2nc3c([nH]2)c(=O)n(C)c(=O)n3C)cc1 | / | -5 | / | 51* | -3 | -4%
CC1=NN(c2ccc(C(=O)O)c(N)c2)C(=O)C1 | 13 | -22 | -3 | 130* | 3 | -6%
SMILES | Env fusion inh | MLL AF4-AF9 inh | GSIS activator | NSD2 HMT inh | PGC1a acetyl inh | AlphaScreen art
O=C(O)c1ccc(NS(=O)(=O)c2ccc3c(c2)OCCO3)cc1 | -48 | -3 | 29 | / | 3 | /
C/C(N)=C(/C#N)C(=O)CSc1nnc(Nc2c(C)cccc2C)s1 | -25 | -3 | / | 1 | 4 | /
CCN1C(=O)[C@H]2[C@@H](c3ccc(C)cc3)N3C(=O)N(c4cccc(Cl)c4)C(=O)[C@@]3(Cc3ccccc3)[C@H]2C1=O | 0 | 3 | -4 | / | / | /
Cc1ccc(Cn2ncc3c(N4CCN(C)CC4)ncnc32)cc1 | 3 | 4 | 1 | / | / | /
O=C(CC1C(=O)Nc2ccccc2N1CC(=O)N1CCCC1)Nc1ccc(Br)cc1 (centres undefined) | / | 1 | -4 | 2 | / | /
CCN(CC)CCNC(=O)c1cccc(NC(=O)C(=O)c2cc(Br)ccc2NC(C)=O)c1 | 1 | 7 | 0 | 57* | -7 | -3%
O=C(CCCN1C(=O)C2CC=CCC2C1=O)Nc1ccccc1Cl (centres undefined) | -7 | -1 | -1 | -6 | / | /
CC(=O)Nc1ccc(NCc2ccc(C)s2)cc1 | -14 | -5 | -1 | 56* | -4 | -3%
COc1ccc(CCNC(=O)C2CCN(Cc3nc(-c4ccc(Cl)cc4)oc3C)CC2)cc1OC | 5 | 11 | 10 | / | -7 | /
O=C1CCN2C=Nc3cccc4ccc1c2c34 | 41 | / | / | 115* | 22 | 3%
CC(C)Sc1nnc([C@H](Cc2c[nH]c3ccccc23)NC(=O)OC(C)(C)C)o1 | 1 | / | / | 54* | 4 | -7%
CCSc1ccc([C@@H]2[C@H]3C(=O)N(CC)C(=O)[C@H]3[C@]3(C(=O)OC)CCCCN23)cc1 | -15 | -5 | -25 | / | -3 | /
COCC(=O)NC[C@@H]1[C@H](c2ccc(C3=CCCC3)cc2)[C@H](CO)N1C(C)=O | / | 4 | 2 | / | 0 | /
CC(C)(O)C(=O)NN(Cc1ccccc1)c1ccccc1 | -33 | / | 26 | -2 | 1 | /
C[C@@H]1CN([C@@H](C)CO)C(=O)c2cccc(NS(=O)(=O)c3cccs3)c2O[C@H]1CN(C)C(=O)Nc1ccc(F)cc1 | -6[16.7 µM] | -1 | 7 | / | 2 | /
CCCCOP(=O)(OCCCC)C(O)c1ccc(Br)cc1 (centres undefined) | / | / | -24 | -4 | / | /
Cc1cccc(C)c1NC(=O)c1c[nH]c2ccccc12 | -40 | -2 | -11 | 143* | 10 | 3%
c1ccc(-c2nnc(-c3ccccc3)nn2)cc1 | -95 | 4 | 13 | 0 | 7 | /
CN(C)c1ccc(C=c2c3ccccc3n3c2c2c([n+]3C)CCCC2)cc1 | -3 | 37* | -45 | 71* | -5 | 4.5µM*
CCN(CC)Cc1c(O)c(Cl)cc2c(C)cc(=O)oc12 | 11 | 0 | 3 | 112* | -18 | -5%
CCN(C(=O)/C=C/c1ccc2c(c1)OCO2)c1ccccc1 | -7 | / | 2 | 62* | / | 3%
[O-][n+]1cccc2c(Br)cc(Br)c(O)c21 | -38 | 7 | 13 | 61* | / | -5%
C=CCc1cc(/C=C/c2nc(O)c([N+](=O)[O-])c(=O)[nH]2)cc(OC)c1O | -3 | -2 | -5 | 78* | / | -9%
CCOc1ccc(NC(=O)CSc2nnc(C34CC5CC(CC(C5)C3)C4)n2C)cc1 | 31 | / | / | 69* | 0 | -2%
CN1CCN(/N=C/c2nc(-c3ccccc3Cl)n3ccccc23)CC1 | 1 | / | 28 | 67* | / | -5%
